# PubChem BioAssay (EPA / NIEHS)
# Active and inactive are the calls of the source. The calls were made as follows: active = hit-call score of the fitted dose curve at least 0.9, where 1 is the maximum; inactive = score below 0.9.
# Read-out: not listed separately
# Assay: BSK_KF3CT_SRB: Viability Assessment in the BioMAP Diversity Plus: KF3CT Assay (AID 2283069);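 also: total protein by sulforhodamine B staining as a cytotoxicity measure; read 24 h after compound addition; fitted for both signal gain and loss against DMSO baseline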
# Conditions: primary human keratinocytes with fibroblasts
# Outline: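 Human keratinocyte and foreskin fibroblast co-culture exposed to chemical for 24 h. Total protein measured in parallel cultures by 0.1% sulforhodamine B staining after 10% TCA fixation, read at 560 nm; bidirectional fit relative to DMSO.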
Compound,outcome,AC50
CN(c1nccc(=O)[nH]1)C1CCN(c2nc3ccccc3n2Cc2ccc(F)cc2)CC1,inactive,
CCCCCCCCCCCCCCCC(=O)OC/C=C(C)/C=C/C=C(C)/C=C/C1=C(C)CCCC1(C)C,inactive,
CC(=O)c1c(C)c([N+](=O)[O-])c(C(C)(C)C)c([N+](=O)[O-])c1C,inactive,
CC(=O)C1(C)CC2=C(CCCC2(C)C)CC1C (stereo unspecified),,10.2 µM (active)
Oc1c(Cl)cc(Cl)c(Cl)c1Cc1c(O)c(Cl)cc(Cl)c1Cl,,5.15 µM (active)
CCN(CC)C(=O)N(CC)CC,inactive,
CC1(C)C2=CCCC(C)(C)[C@]23CC[C@H]1C3,inactive,
COc1ccc(CCN2CCC(Nc3nc4ccccc4n3Cc3ccc(F)cc3)CC2)cc1,inactive,
COc1ccc(OC)c(N=Nc2c(O)ccc3ccccc23)c1,inactive,
CC(C)(C)CC(C)(C)c1ccc(OCCOCC[N+](C)(C)Cc2ccccc2)cc1,,6.61 µM (active)
O=C1OC2(c3ccccc31)c1ccc(O)c(Br)c1Oc1c2ccc(O)c1Br,inactive,
c1ccc2cc(Nc3ccc(Nc4ccc5ccccc5c4)cc3)ccc2c1,inactive,
C1=CC2C3C=CC(C3)C2C1 (stereo unspecified),inactive,
O=C1c2ccccc2C(=O)c2c(O)ccc(O)c21,inactive,
C=CC(C)(O)CCC=C(C)C (stereo unspecified),inactive,
C=C(C)C(=O)OCCOCCOCCOCCOC(=O)C(=C)C,inactive,
CS(=O)(=O)OCCCCOS(C)(=O)=O,inactive,
CCCCN(CCCC)C(=O)N(CCCC)CCCC,,8.91 µM (active)
Cc1cc(CCC(=O)OCCOCCOCCOC(=O)CCc2cc(C)c(O)c(C(C)(C)C)c2)cc(C(C)(C)C)c1O,inactive,
CC(CN=Cc1ccccc1O)N=Cc1ccccc1O (stereo unspecified),inactive,
C=C(C)C(=O)OCC(CC)(COC(=O)C(=C)C)COC(=O)C(=C)C,inactive,
CS(=O)(=O)c1ccc(C2=C(c3ccccc3)C(=O)OC2)cc1,inactive,
CCC(C)c1cc([N+](=O)[O-])cc([N+](=O)[O-])c1OC(=O)OC(C)C (stereo unspecified),,25.3 µM (active)

# Read-out: Interleukin-1 alpha (IL1a), IL1A (gene 3552)
# Assay: BSK_KF3CT_IL1a: BioMAP Diversity Plus: KF3CT Assay for Interleukin-1 alpha (IL1a) Biomarker Activity (AID 2283070)
# Conditions: primary human keratinocytes with fibroblasts; actives raise or lower the signal
# Outline: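 Primary human keratinocyte plus foreskin fibroblast co-culture, dosed and measured at 24 h in 96-well plates. IL-1a level quantified by ELISA; bidirectional fit relative to DMSO.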
Compound,outcome,AC50
CN(c1nccc(=O)[nH]1)C1CCN(c2nc3ccccc3n2Cc2ccc(F)cc2)CC1,inactive,
CCCCCCCCCCCCCCCC(=O)OC/C=C(C)/C=C/C=C(C)/C=C/C1=C(C)CCCC1(C)C,inactive,
CC(=O)c1c(C)c([N+](=O)[O-])c(C(C)(C)C)c([N+](=O)[O-])c1C,inactive,
CC(=O)C1(C)CC2=C(CCCC2(C)C)CC1C (stereo unspecified),,13.1 µM (active)
Oc1c(Cl)cc(Cl)c(Cl)c1Cc1c(O)c(Cl)cc(Cl)c1Cl,,1.83 µM (active)
CCN(CC)C(=O)N(CC)CC,inactive,
CC1(C)C2=CCCC(C)(C)[C@]23CC[C@H]1C3,inactive,
COc1ccc(CCN2CCC(Nc3nc4ccccc4n3Cc3ccc(F)cc3)CC2)cc1,inactive,
COc1ccc(OC)c(N=Nc2c(O)ccc3ccccc23)c1,,8.38 µM (active)
CC(C)(C)CC(C)(C)c1ccc(OCCOCC[N+](C)(C)Cc2ccccc2)cc1,,8.08 µM (active)
O=C1OC2(c3ccccc31)c1ccc(O)c(Br)c1Oc1c2ccc(O)c1Br,,20 µM (active)
c1ccc2cc(Nc3ccc(Nc4ccc5ccccc5c4)cc3)ccc2c1,inactive,
C1=CC2C3C=CC(C3)C2C1 (stereo unspecified),inactive,
O=C1c2ccccc2C(=O)c2c(O)ccc(O)c21,inactive,
C=CC(C)(O)CCC=C(C)C (stereo unspecified),inactive,
C=C(C)C(=O)OCCOCCOCCOCCOC(=O)C(=C)C,inactive,
CS(=O)(=O)OCCCCOS(C)(=O)=O,inactive,
CCCCN(CCCC)C(=O)N(CCCC)CCCC,,10.5 µM (active)
Cc1cc(CCC(=O)OCCOCCOCCOC(=O)CCc2cc(C)c(O)c(C(C)(C)C)c2)cc(C(C)(C)C)c1O,inactive,
CC(CN=Cc1ccccc1O)N=Cc1ccccc1O (stereo unspecified),inactive,
C=C(C)C(=O)OCC(CC)(COC(=O)C(=C)C)COC(=O)C(=C)C,inactive,
CS(=O)(=O)c1ccc(C2=C(c3ccccc3)C(=O)OC2)cc1,inactive,
CCC(C)c1cc([N+](=O)[O-])cc([N+](=O)[O-])c1OC(=O)OC(C)C (stereo unspecified),,20 µM (active)
